Test [1] in a line: NCI Yeast Anticancer Drug Screen. Data for the rad50 strain (AID 155).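 Further: 0% = growth of vehicle-only cultures of the same strain.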 As to conditions: S. cerevisiae rad50 strain growth inhibition, hits give high values. A digest of the protocol:
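Relative growth inhibition (compound vs vehicle) was measured in yeast with a defined repair-gene alteration.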

Test [2] can be described thus: NCI Yeast Anticancer Drug Screen. Data for the mec2-1 strain (AID 157). As to conditions: S. cerevisiae mec2-1 strain, hits give high values. A digest of the protocol: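 Using mec2-1 yeast: add compound, measure growth, express inhibition versus vehicle-treated cultures.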
Test [3] can be described thus: NCI Yeast Anticancer Drug Screen. Data for the sgs1 mgt1 strain (AID 161).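 Further: 0% = growth of cultures given vehicle only.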 As to conditions: S. cerevisiae sgs1 mgt1 strain, hits give high values. An outline of the steps: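 Growth of a repair-deficient yeast mutant was monitored after compound treatment and expressed as inhibition relative to vehicle-treated cultures.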
Test [4] can be described thus: NCI Yeast Anticancer Drug Screen. Data for the cln2 rad14 strain (AID 165).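 Further: 0% = growth equal to vehicle treated cultures.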 As to conditions: S. cerevisiae cln2 rad14 strain, hits give high values. A digest of the protocol: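 Yeast strain cln2 rad14, bearing defects in cell cycle control and DNA repair, serves as the test system; values reflect growth inhibition compared with vehicle.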
The nature of test [5]: NCI Yeast Anticancer Drug Screen. Data for the bub3 strain (AID 167). Conditions: S. cerevisiae bub3 mutant strain, hits give high values. An outline of the steps: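 Screening used yeast with an engineered genetic alteration affecting cell cycle control. Compound-exposed cultures were compared with vehicle cultures, and reduced growth was taken as inhibition.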
Test [6] can be described thus: NCI Yeast Anticancer Drug Screen. Data for the mlh1 rad18 strain (AID 175). As to conditions: S. cerevisiae mlh1 rad18 strain growth inhibition, hits give high values. An outline of the steps:
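Steps: expose repair-defective yeast to compound; measure growth; express inhibition against vehicle-treated controls.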

Setting [7] is: at 5.0 µM (retest, dose inferred, filed as 0.5).
Setting [8] is: at 50.0 µM (retest, dose inferred, filed as 5.0).

Compounds without any hit were thinned out: in the full panel of roughly 79,000, 15% have a hit. Unmarked numbers belong to inactive results. Active and inactive are the calls of the source. No stated cut-off is given here; in the data, active means growth inhibition above about 70%; inactive means the rest.

Turning to `C/C(=C\c1ccccc1)[N+](=O)[O-]`, the growth inhibition in test [1] (setting [7]) is 96% (active); in test [1] (setting [8]) it was 99% (active); in test [1] (at 50.0 µM), 98.7% (active); in test [2] (setting [7]), 26%; in test [2] (setting [8]) it was 100% (active); in test [2] (at 50.0 µM), 93.2% (active). Further, the growth inhibition in test [3] (setting [7]) is 26%; in test [3] (setting [8]), 98% (active); in test [3] (at 50.0 µM), 92.4% (active); in test [4] (setting [7]), 11%; in test [4] (setting [8]), 97% (active); in test [4] (at 50.0 µM) it was 46.9%. In addition, the growth inhibition in test [5] (setting [7]) is 12%; in test [5] (setting [8]), 99% (active); in test [5] (at 50.0 µM), 94.2% (active); in test [6] (setting [7]) it was 35%; in test [6] (setting [8]), 99% (active); in test [6] (at 50.0 µM), 99.3% (active).
`CC(=O)NC1=C(N(CCCl)CCCl)C(=O)c2ccccc2C1=O`: the growth inhibition in test [1] (setting [7]) is 20%; in test [1] (setting [8]) it was 98% (active); in test [1] (at 50.0 µM), 99% (active); in test [2] (setting [7]) it was 12%; in test [2] (setting [8]), 98% (active); in test [2] (at 50.0 µM), 98.2% (active). Also, the growth inhibition in test [3] (setting [7]) is 18%; in test [3] (setting [8]), 99% (active); in test [3] (at 50.0 µM), 98.2% (active); in test [4] (setting [7]), -4%; in test [4] (setting [8]), 96% (active); in test [4] (at 50.0 µM), 96.2% (active). The growth inhibition is 23% in test [5] (setting [7]); 97% (active) in test [5] (setting [8]); 99% (active) in test [5] (at 50.0 µM); 18% in test [6] (setting [7]); 98% (active) in test [6] (setting [8]); 98.9% (active) in test [6] (at 50.0 µM).
As to `CC(C=O)[Se]c1ccccc1` (configuration not stated), the growth inhibition is -2% in test [1] (setting [7]); 57% in test [1] (setting [8]); 91.9% (active) in test [1] (at 50.0 µM); 8% in test [2] (setting [7]); 53% in test [2] (setting [8]); 77.7% (active) in test [2] (at 50.0 µM). Further, the growth inhibition in test [3] (setting [7]) was -3%; in test [3] (setting [8]) it was 72% (active); in test [3] (at 50.0 µM), 86.2% (active); in test [4] (setting [7]) it was -9%; in test [4] (setting [8]), 48%; in test [4] (at 50.0 µM) it was 48.6%. Moreover, the growth inhibition in test [5] (setting [7]) is 11%; in test [5] (setting [8]), 67%; in test [5] (at 50.0 µM), 86.8% (active); in test [6] (setting [7]), 12%; in test [6] (setting [8]) it was 73% (active); in test [6] (at 50.0 µM), 91.5% (active).
With `CCC(=O)C(CCN1CCC(N2C(=O)C(CCC#N)c3ccccc32)CC1)(c1ccccc1)c1ccccc1` (configuration not stated), the growth inhibition in test [1] (setting [7]) was -3%; in test [1] (setting [8]), -3%; in test [1] (at 50.0 µM), -7.55%; in test [2] (setting [7]), -6%; in test [2] (setting [8]), -6%; in test [2] (at 50.0 µM), -23.4%. Further, the growth inhibition is 8% in test [3] (setting [7]); -3% in test [3] (setting [8]); 10.8% in test [3] (at 50.0 µM); -2% in test [4] (setting [7]); 14% in test [4] (setting [8]); 3.15% in test [4] (at 50.0 µM). For the same molecule, the growth inhibition was -1% in test [5] (setting [7]); -17% in test [5] (setting [8]); 10.2% in test [5] (at 50.0 µM); -23% in test [6] (setting [7]); 1% in test [6] (setting [8]); 32.2% in test [6] (at 50.0 µM).
On to `CC(Cl)CN1COc2c3c(c4ccccc4c2C1)CN(CC(C)Cl)CO3` (configuration not stated), for which the growth inhibition in test [1] (setting [7]) was 0%; in test [1] (setting [8]), 98% (active); in test [1] (at 50.0 µM), 83.7% (active); in test [2] (setting [7]) it was 2%; in test [2] (setting [8]) it was 99% (active); in test [2] (at 50.0 µM), 68.8%. Also, the growth inhibition is -3% in test [3] (setting [7]); 99% (active) in test [3] (setting [8]); 82.8% (active) in test [3] (at 50.0 µM); 0% in test [4] (setting [7]); 95% (active) in test [4] (setting [8]); 77.5% (active) in test [4] (at 50.0 µM). The growth inhibition is 0% in test [5] (setting [7]); 98% (active) in test [5] (setting [8]); 66.4% in test [5] (at 50.0 µM); 0% in test [6] (setting [7]); 97% (active) in test [6] (setting [8]); 81.8% (active) in test [6] (at 50.0 µM).
For the molecule `O=C(O)c1cc(Cc2ccc(O)c(C(=O)O)c2)ccc1O` (tested in a mixture with another compound), the growth inhibition in test [1] (setting [7]) is 92% (active); in test [1] (setting [8]) it was 32%; in test [1] (at 50.0 µM), 42.6%; in test [2] (setting [7]), 76% (active); in test [2] (setting [8]), 4%; in test [2] (at 50.0 µM) it was 26.7%. Also, the growth inhibition in test [3] (setting [7]) is 40%; in test [3] (setting [8]), 48%; in test [3] (at 50.0 µM) it was 85% (active); in test [4] (setting [7]), 31%; in test [4] (setting [8]), 41%; in test [4] (at 50.0 µM), 14.1%. Also, the growth inhibition in test [5] (setting [7]) was 33%; in test [5] (setting [8]), 36%; in test [5] (at 50.0 µM), 72.7% (active); in test [6] (setting [7]) it was 87% (active); in test [6] (setting [8]) it was 36%; in test [6] (at 50.0 µM), 74.4% (active).
On to `CCOC(=O)C(Cl)Cl`, for which the growth inhibition in test [1] (setting [7]) was -1%; in test [1] (setting [8]), 0%; in test [1] (at 50.0 µM), -32.4%; in test [2] (setting [7]) it was 3%; in test [2] (setting [8]), -2%; in test [2] (at 50.0 µM), -2.7%. The growth inhibition in test [3] (setting [7]) is 0%; in test [3] (setting [8]), -2%; in test [3] (at 50.0 µM) it was -5.25%; in test [4] (setting [7]), -2%; in test [4] (setting [8]), -4%; in test [4] (at 50.0 µM), -39.8%. Further, the growth inhibition in test [5] (setting [7]) is 1%; in test [5] (setting [8]), -5%; in test [5] (at 50.0 µM) it was -18.3%; in test [6] (setting [7]), 2%; in test [6] (setting [8]), -2%; in test [6] (at 50.0 µM), 33.4%.
Consider `CC(=O)[O][Sn]([c]1ccccc1)([c]1ccccc1)[c]1ccccc1`, for which the growth inhibition is 97% (active) in test [1] (setting [7]); 99% (active) in test [1] (setting [8]); 91.1% (active) in test [1] (at 50.0 µM); 99% (active) in test [2] (setting [7]); 99% (active) in test [2] (setting [8]); 93.4% (active) in test [2] (at 50.0 µM). For the same molecule, the growth inhibition is 98% (active) in test [3] (setting [7]); 98% (active) in test [3] (setting [8]); 93.6% (active) in test [3] (at 50.0 µM); 90% (active) in test [4] (setting [7]); 98% (active) in test [4] (setting [8]); 92.8% (active) in test [4] (at 50.0 µM). In addition, the growth inhibition in test [5] (setting [7]) was 98% (active); in test [5] (setting [8]), 96% (active); in test [5] (at 50.0 µM), 92.1% (active); in test [6] (setting [7]) it was 100% (active); in test [6] (setting [8]), 99% (active); in test [6] (at 50.0 µM), 91.4% (active).
Regarding `Cc1ccc(OP(=O)(Oc2ccc(C)cc2)Oc2ccc(C)cc2)cc1.Cc1ccc(OP(=O)(Oc2ccc(C)cc2)Oc2ccc(C)cc2)cc1.Cc1ccc(OP(=O)(Oc2ccc(C)cc2)Oc2ccc(C)cc2)cc1.Cc1ccc(OP(=O)(Oc2ccc(C)cc2)Oc2cccc(C)c2)cc1.[Cd+2].[O-][Cl+3]([O-])([O-])O`, the growth inhibition is 12% in test [1] (setting [7]); 64% in test [1] (setting [8]); 58.6% in test [1] (at 50.0 µM); 6% in test [2] (setting [7]); 33% in test [2] (setting [8]); 45% in test [2] (at 50.0 µM). Further, the growth inhibition is 9% in test [3] (setting [7]); 29% in test [3] (setting [8]); 20% in test [3] (at 50.0 µM); -11% in test [4] (setting [7]); 32% in test [4] (setting [8]); 62.6% in test [4] (at 50.0 µM). Also, the growth inhibition in test [5] (setting [7]) is 10%; in test [5] (setting [8]), 23%; in test [5] (at 50.0 µM) it was 36.6%; in test [6] (setting [7]) it was 10%; in test [6] (setting [8]) it was 36%; in test [6] (at 50.0 µM) it was 39.2%.
